TRHR ag: agonists of human TRH receptor; P34981; TRHR cells, calcium flux fluo-8, FDSS agonist mode; activation, % at 2 µM; hit rate 0.18% among 360,000; AID 493084; further: 0% is about no effect
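In this calcium-flux screen, cells bearing human TRHR are dye-loaded with fluo-8, baselined for 10 cycles, then exposed to library compounds; positive kinetic calcium responses during the agonist phase mark hits, with TRH as control.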
D1 antagonist: human D1 dopamine receptor antagonism; P21728; HEK293 TREx D1 cells, calcium flux, dopamine EC80; hits give low values; activity change, negative = inhibition, % at 10 µM; hit rate 3.2% among 360,000; in the data active means activity change below about -30%; further: on the % scale 0 is the no-effect control and ±100 the full control effect
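HEK293 T-REx cells expressing inducible, force-coupled D1 receptor; no-wash Ca dye, 30–90 min RT. Cmpd → 180 s read at 1 Hz → EC80 DA → 180 s read.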
USP1 inh: USP1/UAF1 (human) deubiquitinase inhibition; Potency, µM (top dose mostly 57.1 µM), without a hit: at the highest dose activity change, negative = inhibition, actives largely listed as inhibitors; recombinant USP1/UAF1, Ub-Rhodamine cleavage fluorescence; O94782; hit rate 0.23% among 390,000; AID 743255; active means well fitted inhibition curve with a large enough effect; inconclusive means small, poorly fitted or top-dose-only effect; inactive means no such curve, though single readings can be large or run the other way; further: potency means the concentration at half of the fitted maximal effect; on the % scale 0 is the no-effect control and ±100 the full control effect; nearly all actives have a fitted effect of over 60% in size
Target sequence (O94782 whole entry, looked up): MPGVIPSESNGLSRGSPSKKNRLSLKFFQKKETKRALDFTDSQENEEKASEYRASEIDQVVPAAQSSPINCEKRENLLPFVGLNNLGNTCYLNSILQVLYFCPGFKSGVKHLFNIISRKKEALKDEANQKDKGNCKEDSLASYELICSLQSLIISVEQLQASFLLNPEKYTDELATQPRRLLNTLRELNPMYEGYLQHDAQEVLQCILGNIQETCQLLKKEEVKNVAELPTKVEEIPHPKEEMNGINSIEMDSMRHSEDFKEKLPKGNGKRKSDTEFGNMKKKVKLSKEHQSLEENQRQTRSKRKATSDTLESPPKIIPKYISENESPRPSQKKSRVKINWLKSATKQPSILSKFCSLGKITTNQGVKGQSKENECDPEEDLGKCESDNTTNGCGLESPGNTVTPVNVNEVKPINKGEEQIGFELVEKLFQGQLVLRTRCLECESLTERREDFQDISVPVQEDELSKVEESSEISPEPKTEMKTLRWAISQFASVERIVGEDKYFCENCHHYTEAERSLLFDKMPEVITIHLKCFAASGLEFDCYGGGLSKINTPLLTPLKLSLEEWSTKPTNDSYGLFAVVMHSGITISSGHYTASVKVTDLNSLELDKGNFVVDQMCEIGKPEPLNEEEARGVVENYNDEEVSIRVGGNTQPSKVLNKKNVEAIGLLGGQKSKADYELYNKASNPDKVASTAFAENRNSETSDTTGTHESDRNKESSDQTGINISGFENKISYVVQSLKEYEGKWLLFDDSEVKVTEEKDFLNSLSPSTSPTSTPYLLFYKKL
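USP1/UAF1 complex (1 nM) preincubated 15 min at room temperature with compound, then Ub-Rho substrate (150 nM final) added. Kinetic fluorescence at 480/540 nm over 6 reads at 60 s intervals; 50 mM HEPES pH 7.8, 0.5 mM EDTA, 0.1 mg/ml BSA, 1 mM TCEP, 0.01% Tween-20.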
D1 PAM: human D1 dopamine receptor positive modulation | HEK293 TREx D1 cells, calcium flux, dopamine EC20 potentiation | potentiation, % at 10 µM | hit rate 0.036% among 360,000; in the data active means potentiation above about 30%; further: 0% is about no effect
D1 ag: human D1 receptor agonism. P21728. HEK293 T-REx D1 cells, calcium flux, agonist mode. activation, % at 2 µM. hit rate 1% among 360,000; further: 0% is about no effect
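Inducible HEK293 T-REx D1 cells, force-coupled to calcium signalling, were plated at 4000 cells/well with tetracycline and held overnight at 30 C. After no-wash calcium dye loading, compound-evoked calcium rise over 180 s flagged agonists.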
TRHR enhancer: allosterically enhances the human TRH receptor | TRHR cells, fluo-8 calcium fluorescence, EC20 TRH enhancement | enhancement, % at 2 µM | P34981 | hit rate 0.66% among 360,000; in the data active means enhancement above about 30%; further: 0% is about no effect
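TRHR-expressing cells loaded with fluo-8 calcium dye were read kinetically (ex 480/em 530) during compound addition, then stimulated with an EC20 of TRH (10 nM final). Enhancement of the Gq-mediated intracellular calcium response was scored.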
* = called active by the depositor; ? = inconclusive; / = no result shown; ! = a repeat was not active. Compounds with a hit are over-represented: about 4.4% of the library has one in this group of screens. Unless noted, no stated cut-off is given here; in the data, active means activation above about 30%; inactive means the rest.

SMILES	TRHR ag	D1 antagonist	USP1 inh	D1 PAM	D1 ag	TRHR enhancer
CCOC(=O)c1c(C)n(C)c2ccc(OCC(O)CNCCc3ccccc3)cc12 (centres undefined)	0	6	-22%	-7	3	-1
Cc1ccc(OCC(=O)Nc2ccc3oc(=O)ccc3c2)c(C)c1	0	-56*	-4%	-7	3	0
Cc1cccc(CCN2CCN=C2Nc2ccccc2)c1	19	-40*	-25%	0	46*	-11
O=S(=O)(c1ccc2ccccc2c1)N1CCCCCC1	-1	-17	0%	1	1	31*
CC(C)(C)NC(=O)C(OC(=O)c1ccco1)c1ccccc1F (centres undefined)	0	-38*	-10%	-3	-1	7
COc1ccc(OCC(O)Cn2c(=N)n(CCN3CCCCC3)c3ccccc32)cc1 (centres undefined)	0	12	-28%	-2	0	2
O=C(NCc1ccc2c(c1)OCO2)C1CCC(CNS(=O)(=O)c2cccc3nsnc23)CC1 (centres undefined)	0	-52*	-24%	/	1	3
COc1cccc(N2CCN(C(=O)c3cccnc3)CC2)c1	-1	-39*	-7%	6	3	0
C=CCn1c(SCCCC)nc(O)cc1=O	9	-15	-17%	4	79*	-1
O=C(NCCCN1CCOCC1)c1ccc2c(c1)N(Cc1ccccc1)C(=O)c1ccccc1S2	0	9	-20%	0	4	-3
CN(C)CCCNC(=S)Nc1ccc(-c2ccccc2)cc1	5	-7	-14%	-3	34*	-7
CC(C)N1CCc2c(sc(NC(=O)c3cc(-c4cccs4)nc4ccccc34)c2C(N)=O)C1	27	0	-8%	-4	83*	10
COC(=O)Cn1cc(/C=N/NC(=O)c2ccc(C#N)cc2F)c2ccccc21	0	-39*	-7%	2	5	-5
O=C(COc1ccc2c(c1)OCO2)Nc1ccccc1F	0	/	-21%	-2	0	2
CCOC(=O)c1cc2ccccc2n1CCN(CC)CC	4	-5	-11%	-9	1	-2
COc1cccc(NC(=O)C2CCCN(S(=O)(=O)c3cccc4cccnc34)C2)c1 (centres undefined)	0	-35*	-16%	-2	1	4
NC(=O)c1ccc(N2CCN(S(=O)(=O)c3ccccc3)CC2)c([N+](=O)[O-])c1	0	-40*	0%	1	12	15
CCCOC(=O)c1ccc(Cn2nnc3sc4c(c3c2=O)CCC(C)C4)cc1 (centres undefined)	1	1	-10%	-3	1	0
O=C(Cn1cc2c(n1)CCCCC2)N1CCc2ccccc21	0	-76*	-16%	-6	-1	-1
CCC1CCc2sc(C(=O)NC3CCN(Cc4ccccc4)CC3)cc2C1 (centres undefined)	1	9	-14%	-5	14	5
Cc1cc(C)cc(NC(=O)C(=O)NCCCN2CCOCC2)c1	-1	-79*!	-22%	2	-1	4
CC(=O)N1c2ccccc2CC1C(=O)N1CCN(c2cc(Cl)ccc2C)CC1 (centres undefined)	-1	6	-35%	0	0	-4
FC(F)(F)c1ccccc1-n1c(-c2ccco2)n[nH]c1=S	-1	4	-21%	32*	3	-1
CC(C)Cc1ccc(C(C)C(=O)Nc2ccccc2O)cc1 (centres undefined)	10	-26	-10%	-17	65*	-6
Cc1nn(CCC(=O)N2CCN(c3ccccc3F)CC2)c(C)c1S(=O)(=O)N1CCCC1	-1	-2	-7%	0	5	6
SMILES	TRHR ag	D1 antagonist	USP1 inh	D1 PAM	D1 ag	TRHR enhancer
CNC[C@H](O)c1ccc(O)c(O)c1	-1	9	-26%	1	3	-4
CC1CCN(CC(=O)Nc2ccc(S(=O)(=O)N3CCCC(C)C3)cc2)CC1 (centres undefined)	2	-32*	-24%	-5	20	0
O=C(CS(=O)CC(=O)N(CC(=O)NC1CCCC1)c1ccccc1F)Nc1ccc(F)cc1 (centres undefined)	0	-35*	-20%	1	0	1
O=C(NCCc1ccc(F)cc1)C(=O)NCC(c1ccc2c(c1)OCO2)N1CCOCC1 (centres undefined)	0	-10	-21%	2	0	18
Cc1cc(N2CCN(c3ccc([N+](=O)[O-])c4cccnc34)CC2)c2ccccc2n1	-1	-1	-26%	-13	2	4
CCN(CC)S(=O)(=O)c1ccc(C(=O)OCC(=O)NC2CCCC2)cc1	0	-21	-24%	-8	9	-4
COc1cccc(CNC(=O)C(NS(=O)(=O)c2ccc3c(c2)oc(=O)n3C)C(C)C)c1 (centres undefined)	0	4	-22%	0	0	1
Cc1ccccc1CNC(=O)C1CCCN(c2nnc(C)c3c(C)n(-c4ccccc4)nc23)C1 (centres undefined)	0	16	-16%	46*	11	-2
O=C(c1ccc(F)cc1)C1CCN(CCn2c(=S)[nH]c3ccccc3c2=O)CC1	0	-79*	/	-2	0	3
CCc1ccccc1NC(=O)C1CCCN(C(=O)c2cnn(-c3ccccc3)c2-n2cccc2)C1 (centres undefined)	-2	5	-21%	-1	-3	-1
CCCCCC[N+](C)(C)CC/C=C1/c2ccccc2Sc2ccc(Cl)cc21	-1	-38*	-22%	-3	0	5
Cc1ccc2nc(Nc3nc(=O)c4ccccc4n3C)nc(C)c2c1	-1	-23	/	-5	158*	3
CC1CCN(S(=O)(=O)c2ccc3c(c2)N(CC(=O)N2CCN(c4ccccc4)CC2)C(=O)CO3)CC1	1	14	-5%	0	0	5
COc1ccccc1NS(=O)(=O)c1cccc(C(=O)NC2CCN(Cc3ccccc3)CC2)c1	0	-37*	-4%	-7	18	-5
CCCCNC(=S)N=Nc1c(O)[nH]c2ccccc12	0	-31*	-12%	-11	0	3
CCOc1ccc(OCC)c(S(=O)(=O)n2cnc(C)c2)c1	0	3	-16%	-1	0	32*
CC(C)OCCCNC(=O)CN1C(=O)c2ccccc2Sc2ncccc21	0	2	-19%	-3	1	4
Fc1cccc(Nc2cc(-n3cccn3)ncn2)c1	0	-45*	-10%	-6	4	-2
CC(=O)Nc1ccc(S(=O)(=O)Oc2ccc(/C=N/NC(=O)c3ccc(Cl)cc3)cc2)cc1	1	-23	-4%	-10	8	10
O=C(O)C1C2CCC(O2)C1C(=O)NCc1ccc(Cl)cc1 (centres undefined)	0	-37*	-7%	-10	1	0

Screening results (PubChem)
